In PubChem BioAssay (NCI) one finds growth data, which are given here for 8 molecules.

This is part of a sample that, as a whole, favours compounds with a hit. Of some 83,000 tested, about 20% had one in any assay.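 Note: values are percent growth. 100 is the growth of untreated cells, values between 100 and 0 indicate rising inhibition; between -100 and 0 indicates cell death.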 Values without a mark were called inactive. Active and inactive are the calls of the source. The calls were made as follows: active = growth percent below 10; inactive = the rest.

Some test systems named below: SK-MEL-2 melanoma; EKVX NSCLC; SN12C renal; UO-31 renal; TK-10 renal; ACHN renal; CAKI-1 renal; A498 renal; CCRF-CEM leukemia; MOLT-4 leukemia; SR leukemia; RPMI-8226 leukemia; OVCAR-8 ovarian; OVCAR-5 ovarian; OVCAR-4 ovarian; SK-OV-3 ovarian; IGROV1 ovarian; OVCAR-3 ovarian; HS 578T breast; NCI/ADR-RES ovarian.
Test in all cases: NCI-60 one-dose screen, 48 h (100 = growth as untreated, 0 = no growth, -100 = all killed)
What all share (details): 10 µM unless noted

On to `CCOC(=O)c1c(NC(=O)c2ccc(Cl)cc2)sc2c(CN(C)C)c(O)ccc12`, for which the growth with SK-MEL-2 melanoma is 101%; in the assay on EKVX NSCLC it was 93.8%; in the assay on SN12C renal, 83.6%; in the assay on UO-31 renal, 67.5%; with TK-10 renal, 108%; in the assay with ACHN renal it was 50.7%. Moreover, the growth in the assay on CAKI-1 renal is 67.2%; in the assay on A498 renal it was 76.3%; with CCRF-CEM leukemia it was 62.6%; with MOLT-4 leukemia, 59.5%; in the assay on SR leukemia, -8.09% (active); in the assay on RPMI-8226 leukemia, -13% (active). For the same molecule, the growth is 47.7% with OVCAR-8 ovarian; 95.2% in the assay with OVCAR-5 ovarian; 73.5% in the assay with OVCAR-4 ovarian; 81.6% with SK-OV-3 ovarian; 66.1% in the assay on IGROV1 ovarian; 105% with OVCAR-3 ovarian. The growth in the assay on HS 578T breast is 79.2%; with NCI/ADR-RES ovarian, 73.3%.

Take `C#CCNC(=O)[C@H](CC)[C@H]1CC[C@H](C)[C@H]([C@@H](C)[C@H](O)[C@H](C)C(=O)[C@H](CC)C2O[C@]3(C=CC(=O)[C@]4(CC[C@@](C)([C@H]5CC[C@](O)(CC)[C@H](C)O5)O4)O3)[C@H](C)C[C@@H]2C)O1` (stereo not given in full): the growth in the assay with SK-MEL-2 melanoma is 45%; in the assay with EKVX NSCLC it was 51.3%; in the assay on SN12C renal, 48.7%; with UO-31 renal it was 47.9%; in the assay with TK-10 renal, 87.1%; in the assay on ACHN renal, 45%. Besides, the growth with CAKI-1 renal is 17.4%; in the assay on A498 renal, 38.5%; with CCRF-CEM leukemia, 27.3%; in the assay on MOLT-4 leukemia it was 32.4%; with SR leukemia, 13.5%; in the assay on RPMI-8226 leukemia it was 25.3%. Besides, the growth with OVCAR-8 ovarian is 66.8%; with OVCAR-5 ovarian, 68.7%; with OVCAR-4 ovarian it was 13.9%; in the assay with SK-OV-3 ovarian it was 68.2%; in the assay on IGROV1 ovarian, 48.5%; in the assay with OVCAR-3 ovarian, -23.5% (active). Moreover, the growth in the assay on HS 578T breast is 35%; in the assay on NCI/ADR-RES ovarian it was 14.7%.

As to `COC(=O)C1Cc2ccccc2CN1C(=O)c1ccc2c(c1)Cc1ccccc1-2` (stereo not given), the growth is 47.4% [50 µM] in the assay on SK-MEL-2 melanoma; 24.5% [50 µM] in the assay with EKVX NSCLC; 38.5% [50 µM] with SN12C renal; 13.9% [50 µM] with UO-31 renal; 52.2% [50 µM] with TK-10 renal; 43.3% [50 µM] with ACHN renal. Further, the growth is 28.7% [50 µM] in the assay on CAKI-1 renal; 27.3% [50 µM] with A498 renal; 32.1% [50 µM] in the assay with CCRF-CEM leukemia; 21.9% [50 µM] in the assay with MOLT-4 leukemia; 57.2% [50 µM] in the assay on SR leukemia; 18.1% [50 µM] with RPMI-8226 leukemia. Also, the growth is 32.4% [50 µM] in the assay on OVCAR-8 ovarian; 62.4% [50 µM] in the assay on OVCAR-5 ovarian; 20.2% [50 µM] with OVCAR-4 ovarian; 86% [50 µM] in the assay on SK-OV-3 ovarian; 42.8% [50 µM] in the assay on IGROV1 ovarian; 47% [50 µM] in the assay on OVCAR-3 ovarian. Also, the results for the growth in the assay with HS 578T breast and with NCI/ADR-RES ovarian were 70.4% [50 µM] and 25.6% [50 µM], respectively.

As to `CCOC(=O)C1=C(c2ccccc2)N=C2SC=C(c3ccc(Cl)cc3)N2C1c1ccc(Cl)cc1` (stereo not given), the growth in the assay with SK-MEL-2 melanoma is 98.2%; in the assay with EKVX NSCLC, 69.9%; in the assay on SN12C renal, 85.5%; in the assay on UO-31 renal, 74.7%; in the assay with TK-10 renal it was 108%; in the assay with ACHN renal it was 91.3%. Also, the growth in the assay on CAKI-1 renal is 60.7%; in the assay on A498 renal, 7.54% (active); in the assay on CCRF-CEM leukemia, 79.3%; in the assay with MOLT-4 leukemia it was 31.5%; with SR leukemia it was 75.7%; in the assay with RPMI-8226 leukemia it was 65.9%. Also, the growth is 78.6% in the assay with OVCAR-8 ovarian; 96.9% in the assay with OVCAR-5 ovarian; 48.7% in the assay with OVCAR-4 ovarian; 86.5% in the assay with SK-OV-3 ovarian; 72.3% in the assay with IGROV1 ovarian; 65.8% in the assay with OVCAR-3 ovarian. Further, the values for the growth with HS 578T breast and in the assay with NCI/ADR-RES ovarian were 85.2% and 92.3%, respectively.

On to `CCCOC(=O)Nc1nc2ccc(SCC(C)C)cc2s1`, for which the growth in the assay on SK-MEL-2 melanoma is 48.6%; in the assay on EKVX NSCLC, 52.3%; in the assay with SN12C renal, 44.4%; in the assay with UO-31 renal it was 44.8%; in the assay with TK-10 renal it was 50.4%; in the assay with ACHN renal, 51.9%. In addition, the growth was 49.1% in the assay with CAKI-1 renal; 40.8% with A498 renal; 22.9% with CCRF-CEM leukemia; 33.8% in the assay with MOLT-4 leukemia; 14.3% with SR leukemia; 28.4% with RPMI-8226 leukemia. For the same molecule, the growth is 60.5% with OVCAR-8 ovarian; 60.1% with OVCAR-5 ovarian; 61.2% in the assay on OVCAR-4 ovarian; 48.5% in the assay on SK-OV-3 ovarian; 55.4% in the assay with IGROV1 ovarian; 15.6% with OVCAR-3 ovarian. The growth in the assay with HS 578T breast was 65.3%; in the assay on NCI/ADR-RES ovarian, 16.1%.

Take `C=CCN=c1sc2c(n1NC(=O)c1cc3ccc1CCc1ccc(cc1)CC3)C(=O)c1ccccc1C2=O`: the growth with SK-MEL-2 melanoma is -17.3% (active); in the assay on EKVX NSCLC it was -20.2% (active); in the assay with SN12C renal, -96.6% (active); in the assay with UO-31 renal, -35.2% (active); in the assay on TK-10 renal, 58.3%; in the assay on ACHN renal, -95.3% (active). Moreover, the growth is 20.3% in the assay on CAKI-1 renal; 56% in the assay on A498 renal; -3.65% (active) with CCRF-CEM leukemia; -15.5% (active) in the assay on MOLT-4 leukemia; -8.54% (active) with SR leukemia; -27.7% (active) with RPMI-8226 leukemia. Moreover, the growth is 5.6% (active) in the assay with OVCAR-8 ovarian; -65.7% (active) in the assay on OVCAR-5 ovarian; -96.3% (active) in the assay on OVCAR-4 ovarian; 55.7% in the assay on SK-OV-3 ovarian; -20.5% (active) in the assay on IGROV1 ovarian; -26.4% (active) in the assay on OVCAR-3 ovarian. For the same molecule, the growth is -9.43% (active) in the assay on HS 578T breast and -12.8% (active) in the assay on NCI/ADR-RES ovarian.

With `N#Cc1ccc(O)c(C2=NCC(c3cccc(Oc4ccccc4)c3)O2)c1` (stereo not given), the growth is 7.46% (active) in the assay on SK-MEL-2 melanoma; 24% in the assay with EKVX NSCLC; 33.3% with SN12C renal; -6.42% (active) in the assay with UO-31 renal; 3.38% (active) in the assay on TK-10 renal; 17.5% with ACHN renal. Also, the growth with CAKI-1 renal was 6.87% (active); in the assay with A498 renal it was 50.9%; with CCRF-CEM leukemia it was 14.4%; in the assay with MOLT-4 leukemia, -0.248% (active); in the assay with SR leukemia it was 19.7%; with RPMI-8226 leukemia, 28.1%. The growth was 12.9% with OVCAR-8 ovarian; 55.5% with OVCAR-5 ovarian; 18.3% with OVCAR-4 ovarian; -1.44% (active) with SK-OV-3 ovarian; 19.2% with IGROV1 ovarian; 27.3% in the assay with OVCAR-3 ovarian. Besides, the growth with HS 578T breast was 52.6%; in the assay on NCI/ADR-RES ovarian, 2.42% (active).

For `N#Cc1ccc2c(c1)C(=O)c1c-2n(CCCN)c(=O)c2cc([N+](=O)[O-])ccc12`, the growth was -52.2% (active) with SK-MEL-2 melanoma; -88% (active) with EKVX NSCLC; -100% (active) with SN12C renal; -100% (active) in the assay on UO-31 renal; -100% (active) in the assay on TK-10 renal; -100% (active) with ACHN renal. Moreover, the growth is -91.4% (active) with CAKI-1 renal; -39.3% (active) with A498 renal; -72.6% (active) with CCRF-CEM leukemia; -62.2% (active) with MOLT-4 leukemia; -52% (active) in the assay on SR leukemia; -45.5% (active) with RPMI-8226 leukemia. Besides, the growth with OVCAR-8 ovarian was -71.6% (active); in the assay on OVCAR-5 ovarian, 16.6%; with OVCAR-4 ovarian, -82% (active); in the assay with SK-OV-3 ovarian, -100% (active); in the assay with IGROV1 ovarian, -95.6% (active); with OVCAR-3 ovarian, -96.4% (active). The growth with HS 578T breast is -77.7% (active); with NCI/ADR-RES ovarian it was -36.3% (active).
